# Laboratory results published in PubChem BioAssay (EPA / NIEHS).
# Where a structure was tested more than once in an assay, its records may differ in their call. Active and inactive are the calls of the source. Rule for the calls: active = hit-call score of the fitted dose curve at least 0.9, where 1 is the maximum; inactive = score below 0.9.
# Assay: ATG_AP_1_CIS: Attagene CIS-FACTORIAL HepG2 Assay for human Activator Protein 1 (AP-1) (AID 2282931)
# Settings: HepG2 Attagene cis-factorial AP-1 reporter mRNA; actives raise or lower the signal
# Experimental: ATG_CIS is a cell-based, multiplexed-readout assay that uses HepG2, a human liver cell line, with measurements taken at 24 hours after chemical dosing in a 24-well plate.ATG_AP_1_CIS is one of 52 assay component(s) measured or calculated from the ATG_CIS assay. It is designed to make measurements of mRNA induction, a form of inducible reporter, as detected with fluorescence intensity signals by Reverse transcription polymerase chain reaction (RT-PCR) and Capillary electrophoresis technology.Data from the assay component ATG_AP_1_CIS was analyzed into 1 assay endpoint. This assay endpoint, ATG_AP_1_CIS, was analyzed with bidirectional fitting relative to DMSO as the negative control and baseline of activity. Using a type of inducible reporter, measures of mRNA for gain or loss-of-signal activity can be used to understand the reporter gene at the transcription factor-level as they relate to the gene FOS and JUN. Furthermore, this assay endpoint can be referred to as a primary readout, because this assay has produced multiple assay endpoints where this one serves a reporter gene function. To generalize the intended target to other relatable targets, this assay endpoint is annotated to the dna binding intended target family, where the subfamily is basic leucine zipper.
# Human liver HepG2 cells are transiently transfected with multiple reporter transcription units (MRTUs) in 6-well plates using FuGene 6 reagent (Roche; 3 ml FuGene/1 mg DNA). The MRTU constructs are regulated by a cis-regulating element (promoter). […] A major difference between the CIS and TRANS system is that in CIS activities of endogenous TFs are measured, whereas the TRANS assay evaluates changes in activities of exogenous, chimeric NR-Gal4 proteins. […] At the end of 24 hour incubation, total RNA was isolated using TriZol reagent (Invitrogen). The isolated RNA is then reverse-transcribed using oligo(dT) primer and Mo-MLV reverse transcriptase (Invitrogen) with DNAse I (Ambion) treatment for 30 min. The one-tenth of the produced cDNA was amplified by PCR using Taq DNA polymerase (Invitrogen) and two reporter sequence-specific primers. The PCR products were fluorescently labeled by primer extension with 6-arboxyfluorescein (6-FAM) 5'-labeled reporter sequence-specific primer (2 min at 95 C, 20 s at 68 C and 10 min at 72 C) and these products were digested with 5U of HpaI (New England Biolabs) for 2h at 37 C. The fragments were purified using Qiaquick PCR columns (Qiagen), analyzed on an ABI 3130xL genetic analyzer (Applied Biosystems) with peak positions identified by using a set of X-rhodamine (ROX)-labeled MapMarker1000 molecular weight standards (BioVentures). The raw capillary electrophoresis data was processed using Attagraph software (Attagene).
Structure (SMILES),outcome,AC50
COC(=O)c1ccccc1S(=O)(=O)NC(=O)N(C)c1nc(C)nc(OC)n1,inactive,
O=[N+]([O-])c1c(Cl)c(Cl)c(Cl)c(Cl)c1Cl,inactive,
CCC(C)Nc1c([N+](=O)[O-])cc(C(C)(C)C)cc1[N+](=O)[O-] (stereo not given),,43.3 µM (active)
O=C(NC(=O)c1c(F)cccc1F)Nc1ccc(OC(F)(F)C(F)OC(F)(F)F)c(Cl)c1 (stereo not given),inactive,
CCOCN(C(=O)CCl)c1c(C)cccc1CC,inactive,
C[C@H]1[C@H](c2ccc(Cl)cc2)SC(=O)N1C(=O)NC1CCCCC1,,23.1 µM (active)
N#Cc1c(Cl)c(Cl)c(Cl)c(C#N)c1Cl,inactive,
ClC1C(Cl)C(Cl)C(Cl)C(Cl)C1Cl (stereo not given),inactive,47.9 µM (active)
O=C(O)C(F)(F)C(F)(F)C(F)(F)C(F)(F)C(F)(F)C(F)(F)C(F)(F)F,inactive,150 µM (active)
CNC(=O)Oc1cccc(N=CN(C)C)c1,,77.5 µM (active)
Cc1cc(C)nc(NC(=O)NS(=O)(=O)c2ccccc2C(=O)OC2COC2)n1,inactive,
CCCN(CCOc1c(Cl)cc(Cl)cc1Cl)C(=O)n1ccnc1,inactive,14 µM (active)
O=C(O)CCCOc1ccc(Cl)cc1Cl,inactive,
CCOC1Oc2ccc(OS(C)(=O)=O)cc2C1(C)C (stereo not given),inactive,
CCCN(CCC)c1c([N+](=O)[O-])cc(C(F)(F)F)cc1[N+](=O)[O-],inactive,
COP(=O)(OC)OC=C(Cl)Cl,,67.3 µM (active)
COc1cc(OC)nc(NC(=O)NS(=O)(=O)c2cc(NC=O)ccc2C(=O)N(C)C)n1,inactive,

Structure (SMILES),outcome,AC50
O=S(=O)(O)C(F)(F)C(F)(F)C(F)(F)C(F)(F)C(F)(F)C(F)(F)C(F)(F)C(F)(F)F,inactive,26.9 µM (active) [middle of 8 runs]
CCC(C)(NC(=O)c1cc(Cl)c(C)c(Cl)c1)C(=O)CCl (stereo not given),inactive,
O=C1c2ccccc2C(=O)N1SC(Cl)(Cl)Cl,inactive,
OCCOc1ccccc1,inactive,
CCc1ccc(C(=O)NN(C(=O)c2cc(C)cc(C)c2)C(C)(C)C)cc1,inactive,
[2H]C1([2H])[n+]2ccccc2-c2cccc[n+]2C1([2H])[2H],,38.9 µM (active)
COc1nn(CSP(=S)(OC)OC)c(=O)s1,inactive,
O=C(O)COc1ccc(Cl)cc1Cl,inactive,
CNC(=O)Oc1ccccc1OC(C)C,inactive,
N#CN,inactive,
CC(C)(C)C(O)C(Oc1ccc(Cl)cc1)n1cncn1 (stereo not given),inactive,10.4 µM (active)
COC(=O)c1ccccc1CS(=O)(=O)NC(=O)Nc1nc(OC)cc(OC)n1,inactive,
O=C(Nc1ccccc1)Nc1cnns1,,50 µM (active)
CCN(CC)C(=O)SCc1ccc(Cl)cc1,inactive,
CCS(=O)(=O)c1cccnc1S(=O)(=O)NC(=O)Nc1nc(OC)cc(OC)n1,inactive,
CC[C@H](C)[C@H]1O[C@]2(C=C[C@@H]1C)C[C@@H]1C[C@@H](C/C=C(\C)[C@@H](O[C@H]3C[C@H](OC)[C@@H](O[C@H]4C[C@H](OC)[C@@H](O)[C@H](C)O4)[C@H](C)O3)[C@@H](C)/C=C/C=C3\CO[C@@H]4[C@H](O)C(C)=C[C@@H](C(=O)O1)[C@]34O)O2 (tested in a mixture with another compound),inactive,
Oc1ccc(Cl)cc1Cc1ccccc1,inactive,12.7 µM (active)
